Records with an inconclusive call do not appear. Unmarked numbers belong to inactive results. Calls of active or inactive are those of the source. The call rests on the fitted dose curve; in most records, active means well fitted cell-killing curve with a large enough effect; inconclusive means small, poorly fitted or top-dose-only effect; inactive means no such curve, though single readings can be large or run the other way.
Test: qHTS of pediatric cancer cell lines to identify multiple opportunities for drug repurposing: Primary screen for Rh30 cells (AID 1347107); further: nearly all actives have a fitted effect of over 75% in size
Details: Rh30 rhabdomyosarcoma viability, CellTiter-Glo luminescence, 48 h; series mostly up to 46 µM; activity change, negative = cytotoxic: at the top concentration
Text: Drug repurposing or repositioning has been offered as a strategy for drug development in oncology programs. This approach has special potential for childhood cancers and other rare or orphan diseases, where the expected return on new drug development has been a disincentive to pharmaceuticals.
In this project we exploit the poly-pharmacology of drugs to discover new indications via phenotypic screening of a panel of 19 well-characterized cell lines derived from solid tumors seen in children and adolescents. The goal is to identify approved drugs with previously unrecognized anticancer properties that has the potential to reveal new mechanisms and biological processes involved in carcinogenesis or drug resistance. We employed a titration-based paradigm (quantitative high-throughput screening or qHTS), where all compounds were tested at multiple concentrations for their effect on cell viability. Concentration-response curves (CRCs) were derived directly from the primary screen, and both potency and efficacy values were used to identify compounds with robust bioactivity profiles. We screened the NIH Chemical Genomics Center (NCGC) Pharmaceutical Collection (NPC) and Mechanism Interrogation Plate (MIPE) small molecule collections of approved and investigational compounds against these cell lines; and measured metabolically active cells after 48 hours of compound treatment as a proxy for cell viability.
Assay Submitter: Nathalia J. Martinez, National Center for Advancing Translational Sciences, National Institutes of Health, Rockville, MD, USA; email: natalia.martinez@nih.gov
[1] Shen, M et al. Quantitative high-throughput phenotypic screening of pediatric cancer cell lines identifies multiple opportunities for drug repurposing. Oncotarget 2017 Dec 19;9(4):4758-4772. PMID 29435139.
The cells were obtained from University of North Carolina (UNC), Pediatric Preclinical Testing Program (PPT), and Coriell Institute (CI).
qHTS cell viability assay:
Cells were assayed in growth media at a density of 500-1,000 cells/well. Five microliters of cells were dispensed into 1,536-well, white, solid-bottom, TC-treated plates (Greiner Bio One) using a multidrop dispenser and incubated at 37 degrees C, 5% CO2, under a humidified atmosphere for 5 hours. Twenty-three nanoliters of compounds and controls (neutral control DMSO or positive control bortezomib at final concentration of 2.3 µM) were subsequently transferred by Kalypsys pintool. For primary screens, the MIPE collection was tested at 11-point dilutions (final concentrations range from 0.78 nM to 46 µM) and the NPC collection at 8-point dilutions (final concentrations range from 0.59 nM to 46 µM). Compounds tested in follow-up screens were assayed at 11-point dilutions. Cells were incubated for 48 hours, followed by addition of 3 µL of CellTiter-Glo (Promega). After a 15 min incubation at room temperature, samples were analyzed for luminescence intensity using a ViewLux High-throughput CCD imager equipped with clear filters.
On the % scale 0 is the no-effect control and ±100 the full control effect; potency means the concentration at half of the fitted maximal effect.

In order of falling “activity change, negative = cytotoxic” value:
1. CC(Oc1c(Cl)cccc1Cl)C1=NCCN1 (stereo not given)  32.6%
2. CN1Cc2cc(C(=O)N3CCC(C4CCNCC4)CC3)ccc2N[C@@H](CC(=O)O)C1=O  32.4%
3. COC(=O)CCCCC(CCSS/C(CCO)=C(\C)N(C=O)Cc1cnc(C)nc1N)SC(C)=O (stereo not given)  29.1%
4. Nc1ncnc2c1ncn2Cc1c(F)cccc1Cl  28.9%
5. CCOC(=O)CN1CCCC1=O  26.5%
6. CCOC(=O)c1ccc(NC(=O)CN2CCCCC2)cc1  25.7%
7. O=C(O)[C@@H](O)[C@H](O)[C@H](O)[C@@H](O)C(=O)O  24.4%
8. CC(=O)Nc1ccc(S(=O)(=O)Nc2cc(C)on2)cc1  23.7%
9. COC(=O)c1cc(Cl)ccc1NS(=O)(=O)C(F)(F)F  23.4%
10. CO/N=C(/C(=O)N[C@@H]1C(=O)N2C(C(=O)O)=C(Cn3nnc(C)n3)CS[C@H]12)c1csc(N)n1  23.2%
11. CC(=O)OC/C=C(C)/C=C/C=C(C)/C=C/C1=C(C)CCCC1(C)C  21.9%
12. O=C1CC(c2ccc(Cl)cc2)CC(=O)N1  21.9%
13. Clc1ccc2c(c1)Nc1ccccc1S2  21.6%
14. Cc1cc(O)c(C)c(C)c1O  21.5%
15. CCOC(=O)c1cc(=O)c2c(OCC(COc3cccc4oc(C(=O)OCC)cc(=O)c34)OC(=O)[C@@H](N)CCCCN)cccc2o1  21.5%
16. CC(C)C(=O)Nc1cccc(C(F)(F)F)c1  20.4%
17. OCc1cccnc1  20.2%
18. Oc1cccc2[nH]ccc12  20%
19. O=C(O)Cc1ccccc1Oc1ccc(Cl)cc1Cl  19.5%
20. COc1ccc2c(c1)CCCC2=O  19.1%
21. O=C1c2ccccc2CCc2ccccc21  18.7%
22. C[C@H](N)C(=O)N[C@@H](C)C(=O)NC1[C@H]2CN(c3nc4c(cc3F)c(=O)c(C(=O)O)cn4-c3ccc(F)cc3F)C[C@@H]12 (stereo not given in full)  17.4%
23. N#Cc1cc(NC(=O)C(=O)O)c(Cl)c(NC(=O)C(=O)O)c1  16.1%
24. CC1(C)S[C@@H]2[C@H](NC(=O)C(c3ccccc3)S(=O)(=O)O)C(=O)N2[C@H]1C(=O)O (stereo not given in full)  15.5%
25. Cn1c(=O)c2c(ncn2CC(=O)O)n(C)c1=O  15.3%
26. CC(C)(C)c1ccc(C(=O)CCCCl)cc1  15%
27. N#CSCC(=O)O  12.4%
28. COc1cc(OC)nc(O[C@H](C(=O)O)C(OC)(c2ccccc2)c2ccccc2)n1  10.4%
29. CC(CC(C#N)(c1ccccc1)C(C)C)N(C)C (stereo not given)  10.3%
30. CCOc1c(N2CCOCC2)cnn(C)c1=O  10%
31. COc1ccc(-n2nc(CCC(=O)N(C)O)cc2-c2ccc(Cl)cc2)cc1  7.76%
32. CCOC(=O)OCC/C(SC(=O)OCC)=C(\C)N(C=O)Cc1cnc(C)nc1N  6.27%
33. C[C@@H]1CCC[C@H](C)N1CCCC(O)(c1ccccc1)c1ccccn1 (stereo not given in full)  2.15%
34. O=C1Nc2ccccc2C1(c1ccc(O)cc1)c1ccc(O)cc1  -6.9%
35. CCCC(=O)O[C@]1(C(=O)CC)CC[C@H]2[C@@H]3CCC4=CC(=O)CC[C@]4(C)[C@H]3[C@@H](O)C[C@@]21C  -15.3%
36. CO[C@@H]1[C@@H](OC)[C@H](C)[C@@](O)(CC(=O)O)O[C@H]1[C@H](C)[C@H]1O[C@@]2(CC[C@@](C)([C@H]3CC[C@@](C)([C@@H]4O[C@@H]([C@H]5O[C@](C)(O)[C@H](C)C[C@@H]5C)C[C@@H]4OC4C[C@H](OC)[C@@H](OC)[C@H](C)O4)O3)O2)C[C@H](O)[C@H]1C (stereo not given in full)  -25.1%

In order of falling “activity change, negative = cytotoxic” value:
1. CCCC(=O)O[C@]1(C(=O)COC(=O)CC)CC[C@H]2[C@@H]3CCC4=CC(=O)CC[C@]4(C)[C@H]3[C@@H](O)C[C@@]21C  29.4% [at 16.1 µM]
2. Nc1c(NC/C=C\COc2cc(CN3CCCCC3)ccn2)c(=O)c1=O  12% [at 16.1 µM]

In the case of `Cc1cc2nc3ccc(=[N+](C)C)cc-3sc2cc1N`, the Potency is reported as 15 µM (active).

In the case of `O=C(NO)c1ccccc1`, the “activity change, negative = cytotoxic” value is reported as 16% [at 92.7 µM].

Reference: PubChem BioAssay (NCATS)
